Out of some 1,300 compounds screened, about 270 (21%) were called active.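 How the source made its calls: active means dose-dependent rise or fall in viability, either side of zero, with half-maximal concentration at or below a set limit; inconclusive means flat curve at 30 to 70% viability loss, or poor fit; inactive means flat within 30% either way, or potency beyond limit.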 Not all results are given here. Results with a measured potency or affinity are listed apart.
Assay: proliferation inhibition in MITF-low A375 cells – cell-based, cherry-pick samples, set 2, counter-screen for MITF modulator project, dose response (AID 540335);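 further: A375 human melanoma cells which do not depend on MITF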
Conditions: CellTiter-Glo ATP luminescence, 24 h; series mostly up to 35 µM

Question: Which outcome does the source give for CCN(CC)CCC(=O)N1C/C(=C/c2ccccc2)C(=O)/C(=C\c2ccccc2)C1 here?
Answer: The outcome was “inactive”.

Question: Which outcome does the source give for COc1cc(NC(=O)COc2ccccc2[N+](=O)[O-])ccc1NC(=O)c1cccs1 here?
Answer: The outcome was “inactive”.

Question: For O=C(Cn1ncc(Cl)c(Cl)c1=O)Nc1ccc2c(c1)OCO2, which outcome is on record?
Answer: Its outcome is “inactive”.

Question: With O=C(c1ccccc1)c1cc(Cl)ccc1N1C(=O)C=CC1=O as the compound, how does the outcome read?
Answer: The outcome was “inactive”.

Question: For O=C(N/N=C/c1ccc([N+](=O)[O-])o1)c1ccc(O)cc1, which outcome is on record?
Answer: Its outcome is “inactive”.

Question: For Cc1cc(Sc2ncnc(N)c2[N+](=O)[O-])ncn1, which outcome is on record?
Answer: Its outcome is “inactive”.

Question: Which outcome does the source give for COc1cccc2sc(N3CCN(C(=O)c4ccc([N+](=O)[O-])o4)CC3)nc12 here?
Answer: Its outcome is “inactive”.

Question: Which outcome does the source give for Cc1cccc2sc(N(CCCN(C)C)C(=O)c3nc4ccccc4s3)nc12 here?
Answer: Its outcome is “inactive”.

Question: With CN(C)c1ccc(C2=NOC(CN3C(=O)c4ccccc4S3(=O)=O)C2)cc1 (centres undefined) as the compound, how does the outcome read?
Answer: Its outcome is “inactive”.

Question: For COc1cc(OC)cc(-c2oc(=O)c3cc(OC)c(OC)cc3c2C(F)(F)F)c1, which outcome is on record?
Answer: Its outcome is “inactive”.

Question: For CCN1CCN(c2ccc(Nc3ccnc4ccccc34)cc2)CC1, which outcome is on record?
Answer: Its outcome is “inactive”.

Question: For CCOc1ccc(NC(=O)Nc2cccc(C(=O)O)c2)cc1, which outcome is on record?
Answer: Its outcome is “inactive”.

Question: For O=C(Nc1nnc(Cc2ccccc2)s1)c1ccccc1, which outcome is on record?
Answer: The outcome was “inactive”.

Question: Which outcome does the source give for Cc1ccc(/C=N/Nc2ccc(C(=O)O)cc2)s1 here?
Answer: Its outcome is “inactive”.

Question: With C/C(=N\NC(=O)C(c1ccccc1)c1ccccc1)c1ccccn1 as the compound, how does the outcome read?
Answer: Its outcome is “inactive”.

Question: For O=C(c1ccc([N+](=O)[O-])s1)N1CCN(c2ccccn2)CC1, which outcome is on record?
Answer: Its outcome is “inactive”.

Question: For O=c1c2ccccc2cnn1CCOc1ccccc1, which outcome is on record?
Answer: The outcome was “inactive”.

Question: For Cc1nc2ccccc2n1/N=C/c1ccc([N+](=O)[O-])s1, which outcome is on record?
Answer: Its outcome is “inactive”.

Question: With CCCOCc1ccc(O)c2ncccc12 as the compound, how does the outcome read?
Answer: The outcome was “inactive”.

Question: Which outcome does the source give for CN(C)C1CCN(Cc2cc(COCc3ccccc3)c3cccnc3c2O)C1 (centres undefined) here?
Answer: Its outcome is “inactive”.

Question: With Cc1cc(C(C)(C)C)cc(C)c1Cn1c2[n+](c3ccc(C(F)(F)F)cc31)CCCCC2 as the compound, how does the outcome read?
Answer: Its outcome is “inactive”.

Question: Which outcome does the source give for Cc1ccc(-n2nnnc2CNC(=O)c2ccc([N+](=O)[O-])o2)cc1C here?
Answer: The outcome was “inactive”.

Question: With Cc1nc2nc(C)c(NS(=O)(=O)c3ccc4c(c3)CCCC4)c(=O)n2[nH]1 as the compound, how does the outcome read?
Answer: The outcome was “inactive”.

Question: With CCCN(CCC)C1=CC(=[N+]2CCCC2)CC(C)(C)C1 as the compound, how does the outcome read?
Answer: The outcome was “inactive”.

Question: Which outcome does the source give for CN(Cc1ccccc1)C1=CC(=[N+]2CCCC2)CC(C)(C)C1 here?
Answer: Its outcome is “inactive”.

Question: For CN(C)S(=O)(=O)c1ccc(-c2csc(N/N=C/c3ccco3)n2)cc1, which outcome is on record?
Answer: Its outcome is “inactive”.

Question: Which outcome does the source give for COc1ccc(C(=O)N/N=C/c2cc(Br)ccc2O)cc1OC here?
Answer: The outcome was “inactive”.

Question: With CCOc1ccc(N/C=C/C(=O)c2ccc(OC)c(OC)c2)cc1 as the compound, how does the outcome read?
Answer: The outcome was “inactive”.

Question: With Cc1ccc(-c2n[nH]c(=O)c3ccccc23)cc1S(=O)(=O)NCC1CCCO1 (centres undefined) as the compound, how does the outcome read?
Answer: The outcome was “inactive”.

Question: For COc1ccc(C(=O)/C=C/C(=O)N(CC(=O)NC2CCCCC2)Cc2ccc(F)cc2)c(O)c1, which outcome is on record?
Answer: Its outcome is “inactive”.

Question: For COc1ccc(N/N=C/c2c(C(=O)O)ccc3ccccc23)cc1, which outcome is on record?
Answer: The outcome was “inactive”.

Question: With COc1ccc(NC(=O)NC(=O)c2ccccc2)cc1 as the compound, how does the outcome read?
Answer: The outcome was “inactive”.

Question: With N#CC(C#N)=C1C=CC=CN1/C(=C\c1ccco1)C(=O)c1ccc(Cl)cc1 as the compound, how does the outcome read?
Answer: Its outcome is “inactive”.

Question: For COc1ccccc1-c1cc(C(F)(F)F)nc(S(C)(=O)=O)n1, which outcome is on record?
Answer: Its outcome is “inactive”.

Question: With Cc1ccc2c(C(=O)CCl)c(C)[nH]c2c1 as the compound, how does the outcome read?
Answer: The outcome was “inactive”.

Question: With O=S(=O)(CC(CN1CCCCC1)N1CCCCC1)c1ccc2ccccc2c1 (centres undefined) as the compound, how does the outcome read?
Answer: Its outcome is “inactive”.

Question: For COc1ccc(C(=O)C(CN2CCOCC2)c2ccccc2)cc1 (centres undefined), which outcome is on record?
Answer: Its outcome is “inactive”.

Question: With CC(NC(=O)C12CC3CC(CC(C3)C1)C2)C(=O)NN=Cc1ccc([N+](=O)[O-])o1 (centres undefined) as the compound, how does the outcome read?
Answer: Its outcome is “inactive”.

Question: For COC1=C(c2ccccc2)C(=O)c2ccccc2C1=O, which outcome is on record?
Answer: The outcome was “inactive”.

Question: For COc1ccc(-c2nc(-c3ccccc3OC)no2)cc1OC, which outcome is on record?
Answer: Its outcome is “inactive”.

Question: Which outcome does the source give for CN1CCN(C2=C(NS(=O)(=O)c3cccs3)C(=O)c3ccccc3C2=O)CC1 here?
Answer: Its outcome is “inactive”.

Question: Which outcome does the source give for COc1ccc2nc(C)cc(NCc3cccc(C(F)(F)F)c3)c2c1 here?
Answer: The outcome was “inactive”.

Question: Which outcome does the source give for O=C1C=CC(=C(c2ccc(O)cc2)c2ccc(O)cc2)C=C1 here?
Answer: Its outcome is “inactive”.

Question: For CC(C)(C)C(=O)/C(=C/c1ccncc1)n1cncn1, which outcome is on record?
Answer: The outcome was “inactive”.

Question: With O=C(Nc1ccc2oc(-c3cccnc3)nc2c1)c1ccc([N+](=O)[O-])o1 as the compound, how does the outcome read?
Answer: The outcome was “inactive”.

Question: With COc1ccccc1NC(=O)c1nc(S(=O)(=O)Cc2ccccc2)ncc1Cl as the compound, how does the outcome read?
Answer: Its outcome is “inactive”.

Question: For CC(=O)Nc1ccc(NC(=O)c2nc(S(=O)(=O)Cc3ccccc3)ncc2Cl)cc1, which outcome is on record?
Answer: The outcome was “inactive”.

Question: For Cc1ccc(C(=O)c2cccc(N)c2)cc1C, which outcome is on record?
Answer: The outcome was “inactive”.

Question: With COc1cc(NC(=O)COc2cc(O)c3c(c2)OC(C)(C)CC3=O)cc(OC)c1OC as the compound, how does the outcome read?
Answer: The outcome was “inactive”.

Question: Which outcome does the source give for O=C(CCl)Nc1cccc(S(=O)(=O)N2CCCCCC2)c1 here?
Answer: The outcome was “inactive”.

Question: Which outcome does the source give for Cc1cc(/C(N)=N/OC(=O)c2ccc(Cl)cc2)no1 here?
Answer: Its outcome is “inactive”.

Question: Which outcome does the source give for CCCCN1CCc2c1nc1ccc(Br)cc1c2N here?
Answer: The outcome was “inactive”.

Question: Which outcome does the source give for O=C(COC(=O)c1ccccc1C(=O)c1ccc(Cl)c([N+](=O)[O-])c1)NC1CC1 here?
Answer: Its outcome is “inactive”.

Question: Which outcome does the source give for CCOc1ccc(-c2ccc(SC)nn2)cc1 here?
Answer: The outcome was “inactive”.

Question: Which outcome does the source give for Cc1ccc(C(=O)N/N=C\c2ccc([N+](=O)[O-])s2)cn1 here?
Answer: Its outcome is “inactive”.

Question: For CCN(CC)CCNC(=O)C1CCN(S(=O)(=O)c2c(C)noc2/C=C/c2ccccc2F)CC1, which outcome is on record?
Answer: The outcome was “inactive”.

Question: For Cc1cc(C)cc(OCC(=O)N/N=C/c2ccc([N+](=O)[O-])o2)c1, which outcome is on record?
Answer: Its outcome is “inactive”.

Question: For N=c1n(CCN2CCCC2)c2ccccc2n1CC(O)c1ccc(Cl)c(Cl)c1 (centres undefined), which outcome is on record?
Answer: The outcome was “inactive”.

Question: For O=C(CNc1cccc2ccccc12)N/N=C/c1ccc([N+](=O)[O-])o1, which outcome is on record?
Answer: Its outcome is “inactive”.

Question: Which outcome does the source give for Cc1ccccc1C(=O)N/N=C/c1ccc([N+](=O)[O-])s1 here?
Answer: Its outcome is “inactive”.

Question: Which outcome does the source give for Cc1cc2ncn(/N=C/c3ccc([N+](=O)[O-])o3)c2cc1C here?
Answer: The outcome was “inactive”.

Question: For O=C(N/N=C/c1ccc([N+](=O)[O-])o1)c1cc2ccccc2o1, which outcome is on record?
Answer: Its outcome is “inactive”.

Question: For CC1(C(=O)N/N=C/c2ccc([N+](=O)[O-])o2)CC1(Br)Br (centres undefined), which outcome is on record?
Answer: Its outcome is “inactive”.

Question: For CCOC(=O)CCc1ccc(NC(=O)/C=C/c2ccc([N+](=O)[O-])o2)cc1, which outcome is on record?
Answer: The outcome was “inactive”.

Question: For CC(C)n1cc(/C=C/c2cc[n+](C)cc2)c2ccccc21, which outcome is on record?
Answer: Its outcome is “inactive”.

Question: For CCOc1ccc(-n2c(C)cc(C(=O)CCl)c2C)cc1, which outcome is on record?
Answer: The outcome was “inactive”.

Question: Which outcome does the source give for COc1ccc(-n2c(C)cc(C(=O)CCl)c2C)cc1 here?
Answer: Its outcome is “inactive”.

Question: With O=C(Nc1ccc2nc3n(c(=O)c2c1)CCCCC3)c1cc([N+](=O)[O-])ccc1F as the compound, how does the outcome read?
Answer: Its outcome is “inactive”.

Question: With CCOC(=O)c1nnn(-c2ccc([N+](=O)[O-])cc2[N+](=O)[O-])c1C as the compound, how does the outcome read?
Answer: Its outcome is “inactive”.

Question: For Cc1ccc(NC(=O)CCl)cc1S(=O)(=O)N1CCCCCC1, which outcome is on record?
Answer: Its outcome is “inactive”.

Question: With O=C(Nc1ccc(-c2nc3ncccc3o2)cc1)c1ccc([N+](=O)[O-])o1 as the compound, how does the outcome read?
Answer: The outcome was “inactive”.

Question: With CCN(CC)CCn1nc2c3c(cccc3c1=O)-c1ccccc1-2 as the compound, how does the outcome read?
Answer: The outcome was “inactive”.

Question: Which outcome does the source give for Cc1ccc(NC(=O)CN(C)C(=O)Cn2ncc(Cl)c(Cl)c2=O)cc1 here?
Answer: Its outcome is “inactive”.

Question: With COc1cc(C2C(C#N)=C(N)Oc3cc4c(cc32)OCO4)cc(OC)c1OC (centres undefined) as the compound, how does the outcome read?
Answer: Its outcome is “inactive”.

Reference: PubChem BioAssay AID540335 (Broad Institute, 2011)
